Assay outcomes (PubChem BioAssay)
Most compounds without a hit are left out; they make up all but 3.5% or so of the library.
GPR151 activ = activators of human GPR151, primary screen, cell-based, PathHunter beta-arrestin, luminescence. G-protein coupled receptor 151 (Homo sapiens), Q8TDV0. PathHunter beta-arrestin GPR151 cells. activation, % at 11.2 µM. 650,000 compounds, 1% hits. AID 1508602, 2020; in the data active = activation above about 4.9%
TEAD-YAP inh = TEAD-YAP interaction inhibition, primary screen, TEAD-YAP interaction inhibitor project, luminescence, HEK-TIYL cells; AID 1259422, 2018; inhibition, % at 9.12 µM; TEAD-Gal4/YAP UAS-luciferase luminescence; 640,000 compounds, 1.4% hits; in the data active = inhibition above about 32%
MITF inh = MITF inhibitors, primary screen, biochemical, AlphaScreen, human; Microphthalmia-associated transcription factor (Homo sapiens), O75030; AlphaScreen MITF homodimerization, bead proximity signal; inhibition, % at 2.6 µM; 650,000 compounds, 0.91% hits; AID 1259374, 2018; in the data active = inhibition above about 50%
FBW7 activator = FBW7 E3 ligase activators, primary screen, biochemical, AlphaScreen, human; AID 1259310, 2017; normalized activity (activation), % at 26.1 µM; F-box/WD repeat-containing protein 7 (Homo sapiens), Q969H0; AlphaScreen FBW7–phospho-cyclin E peptide binding, activator screen; 650,000 compounds, 0.13% hits; in the data active = normalized activity above about 1.9%;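 also: purified mutant Fbw7 with reduced substrate affinity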
Target sequence (Q969H0 whole entry, looked up): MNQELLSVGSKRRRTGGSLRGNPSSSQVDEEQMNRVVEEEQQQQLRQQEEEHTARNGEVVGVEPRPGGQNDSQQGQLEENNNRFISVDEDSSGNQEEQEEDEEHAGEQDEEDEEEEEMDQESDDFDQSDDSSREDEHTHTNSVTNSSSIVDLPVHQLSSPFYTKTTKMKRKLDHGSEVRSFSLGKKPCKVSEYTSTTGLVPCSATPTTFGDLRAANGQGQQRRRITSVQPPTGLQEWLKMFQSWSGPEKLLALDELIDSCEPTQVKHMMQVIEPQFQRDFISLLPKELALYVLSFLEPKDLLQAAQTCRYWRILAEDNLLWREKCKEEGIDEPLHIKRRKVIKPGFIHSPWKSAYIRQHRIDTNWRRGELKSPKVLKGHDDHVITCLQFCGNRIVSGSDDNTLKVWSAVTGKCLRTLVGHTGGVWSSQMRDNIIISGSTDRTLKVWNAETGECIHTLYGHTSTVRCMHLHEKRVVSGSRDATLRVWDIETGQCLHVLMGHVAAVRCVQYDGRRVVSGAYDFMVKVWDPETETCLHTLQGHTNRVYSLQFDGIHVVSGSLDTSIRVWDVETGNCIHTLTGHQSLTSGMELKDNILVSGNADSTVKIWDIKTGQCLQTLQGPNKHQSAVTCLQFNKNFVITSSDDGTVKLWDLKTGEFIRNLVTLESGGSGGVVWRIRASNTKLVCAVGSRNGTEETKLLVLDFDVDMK
GPR151 conf act = GPR151 activators, triplicate retest, confirmation, cell-based, PathHunter beta-arrestin, luminescence; shares compounds with GPR151 activ; GPR151 PathHunter beta-arrestin cells, 90 min; % of EA-reagent control over plate median; activation, % at 11.2 µM; 6,700 tested, under 10 active; AID 1508609, 2020;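 active = mean percent activation across replicates above the confirmation screen cutoff of 4.91%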
GPR119 counter = GPR119 activators in beta-arrestin cells, counter-screen for GPR151 activator project, cell-based, PathHunter beta-arrestin, luminescence, triplicate; AID 1508611, 2020; 6,700 compounds, 0.3% hits; shares compounds with GPR151 activ; activation, % at 11.2 µM; 90 min; 0 = compound-well median, 100 = enzyme-acceptor control;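 active = mean percent activation in the counterscreen above 29.09%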;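 also: counterscreen on off-target GPR119 to flag nonselective hits from the GPR151 activator screen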
Each line names hits and unclear results; the compound was inactive in the other large screens (follow-up assays come after a bar, where shown).

CCCS(=O)(=O)N1CCN=C1SCc1cccc([N+](=O)[O-])c1	GPR151 activ 5.3 | GPR151 conf act inactive | GPR119 counter inactive
CCCCOc1ccc(S(=O)(=O)N2CCN(c3ccccc3OC)CC2)cc1	none
COc1cccc(OC)c1C(=O)Nc1ncc([N+](=O)[O-])s1	GPR151 activ 5.7 | GPR151 conf act inactive | GPR119 counter inactive
CCOc1ccccc1N(CC(=O)N1CCCC1)S(=O)(=O)c1ccc(C)cc1	GPR151 activ 6.0 | GPR151 conf act inactive | GPR119 counter inactive
COc1ccc(-c2nnc3sc(NC(=O)C(C)C)nn23)cc1OC	GPR151 activ 14.3 | GPR151 conf act inactive | GPR119 counter inactive
CCCCNC(=O)CSc1nnc(-c2cccnc2)n1-c1ccccc1OC	none
COCCCNC(=O)c1cccnc1SCc1ccccc1Cl	GPR151 activ 5.5 | GPR151 conf act inactive | GPR119 counter inactive
CCOc1ccc(Cl)cc1S(=O)(=O)N1CCN(c2ccc(F)cc2)CC1	GPR151 activ 5.0 | GPR151 conf act inactive | GPR119 counter inactive
CCc1c(C(=O)Nc2ccc(C)c(F)c2)[nH]c(C)c1C(C)=O	GPR151 activ 11.7 | GPR151 conf act inactive | GPR119 counter inactive
CS(=O)(=O)N(CC(=O)Nc1cccc(Cl)c1Cl)c1cccc(F)c1	GPR151 activ 5.3 | GPR151 conf act inactive | GPR119 counter inactive
CC(C)(C)C(=O)NC(=O)Nc1ncc(S(C)(=O)=O)c(-c2ccc(C(F)(F)F)cc2)n1	GPR151 activ 8.0 | GPR151 conf act inactive | GPR119 counter inactive
N[C@H](Cc1ccccc1)c1nc2ccc(-c3ccncc3)cc2[nH]1	none
Cc1ccccc1C(=O)Nc1c(C(=O)NC(C)C)cnn1-c1ccccc1	none
CC(=O)NCC1Cc2cccc(-c3ccc(S(C)(=O)=O)cc3)c2O1 (centres undefined)	GPR151 activ 7.3 | GPR151 conf act inactive | GPR119 counter inactive
COc1ccccc1-c1nnc2sc(-c3cc(OC)c(OC)c(OC)c3)nn12	none
O=C(c1ccc(Cl)cc1)N1CCN(c2ccc([N+](=O)[O-])c(NCc3ccco3)c2)CC1	GPR151 activ 6.0 | GPR151 conf act inactive | GPR119 counter inactive
CN1CCN(c2ccccc2NC(=O)Cc2ccc(Cl)cc2)CC1	GPR151 activ 6.1 | GPR151 conf act inactive | GPR119 counter inactive
OC1CCC(Nc2nccn3c(-c4ccc(F)cc4)cnc23)CC1 (centres undefined)	none
COc1ccc(/C=C/C(=O)c2ccc[nH]2)cc1OC	GPR151 activ 5.8 | GPR151 conf act inactive | GPR119 counter inactive
S=c1nc(-c2ccccc2Cl)oc2c1CCCC2	none
Cc1ccc(O)c2ncccc12	none
N#CCCN1CCC2(CC1)OCCc1c2[nH]c2ccccc12	none
CCN(CC)C(=O)C1CCCN(c2cccc(C(=O)NC3CC3)n2)C1 (centres undefined)	none
O=C(OC1CCOC1=O)c1ccc(S(=O)(=O)N2CCCC2)cc1 (centres undefined)	none
NC(=O)C1CCN(c2ccc(C(=O)O)cc2[N+](=O)[O-])CC1	none
CCN(CC)S(=O)(=O)c1ccc(Cl)c(C(=O)NC23CC4CC(CC(C4)C2)C3)c1	none
CCOc1c(Cl)cc(C(=O)O)cc1OC	GPR151 activ 6.4 | GPR151 conf act inactive | GPR119 counter inactive
O=C(CSc1ccc(Br)cc1)NC1CC1	none
O=C(CSCc1ccc([N+](=O)[O-])cc1)N1CCN(c2cccc(Cl)c2)CC1	GPR151 activ 13 | GPR151 conf act inactive | GPR119 counter inactive
O=C1C=C(NCc2ccc(Cl)cc2)CC(c2ccco2)C1 (centres undefined)	none
O=C(Nc1ccc(Cl)c(-c2nc3ccccc3o2)c1)c1ccccc1Br	GPR151 activ 5.9 | GPR151 conf act inactive | GPR119 counter inactive
Cc1ccccc1-c1cnnc(NCc2cc(-c3ccccc3)on2)n1	none
COc1ccc(Cl)cc1NC(=O)CCN1C(=O)C2C3C=CC(C3)C2C1=O (centres undefined)	none
O=C(NCc1ccccc1)C1CN(Cc2ccccc2)CCN1 (centres undefined)	none
Cc1cc(C)c(C)c(OCCOCCn2c(-c3ccc(Cl)cc3)nc3ccccc3c2=O)c1	none
Nc1nc(SCc2ccc(F)cc2)nn1CC(=O)Nc1ccccc1F	GPR151 activ 6.3 | GPR151 conf act inactive | GPR119 counter inactive
O=C(NCc1nc(N2CCCC2)c2cc(Cl)ccc2n1)c1cc(-c2ccccc2)no1	none
CN(C)c1ccc(-c2cnc3c(n2)[nH]c(=O)n3-c2ccccc2)cc1	GPR151 activ 6.0 | GPR151 conf act inactive | GPR119 counter inactive
Cc1ccc(Nc2ncnc3sc4c(c23)CCCC4)cc1	GPR151 activ 20 | GPR151 conf act inactive | GPR119 counter inactive
Nc1cc[n+](CC(=O)c2ccccc2)cc1	GPR151 activ 7.1 | GPR151 conf act inactive | GPR119 counter inactive
CCCOC(=O)c1ccc(OCC(O)CN(CCO)CCO)cc1 (centres undefined)	GPR151 activ 5.1 | GPR151 conf act inactive | GPR119 counter inactive
CCCN(CCC)C(=O)c1cc(-c2ccco2)[nH]n1	GPR151 activ 5.2 | GPR151 conf act inactive | GPR119 counter inactive
CC(C)(C)c1nnc(NC(=O)c2cccnc2Cl)s1	none
Cc1nc(NCC2CC2)sc1-c1ccn(-c2cccc(F)c2)n1	GPR151 activ 5.8 | GPR151 conf act inactive | GPR119 counter inactive
O=C(CCCCC(=O)Nc1ccc2c(c1)OCCO2)Nc1ccc2c(c1)OCCO2	GPR151 activ 5.1 | GPR151 conf act inactive | GPR119 counter inactive
COc1ccc(C(=O)COC(=O)c2nc(-c3ccccc3)oc2C)cc1OC	none
Clc1ccc(CN2CCc3nc(-c4ccccn4)nc(N4CCOCC4)c3C2)s1	GPR151 activ 5.1 | GPR151 conf act inactive | GPR119 counter inactive
O=C(Nc1ccc(N2CCOCC2)cc1)C1CC(=O)N(Cc2ccccc2)C1 (centres undefined)	GPR151 activ 7.6 | GPR151 conf act inactive | GPR119 counter inactive
